Sampled rows, rich in hits. Any-hit rate of the full collection: about 4.1%.
ssDAF12 agonist – activators of S. stercoralis DAF-12 nuclear receptor; HEK293 ssDAF-12/GRIP1 lit1-tk-luc reporter, luminescence; % of 3 µM dafachronic acid response; activation, % at 6.8 µM; 370,000 compounds, 1% hits;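 active = activation above the mean over all tested compounds plus 3 SD, cut at about 0.9% in these data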;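 note: 0% = DMSO-only wells and 100% = 3 µM delta7-dafachronic acid wells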
hcDAF12 agonist – H. contortus DAF-12 activation, primary screen | HEK293 hcDAF-12 lit1-tk-luc reporter, luminescence; 0% DMSO, 100% Δ7-dafachronic acid | AID 652067 | activation, % at 6.8 µM | 370,000 compounds, 1.4% hits;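 active = activation above the mean of all tested compounds plus 3 SD, cut at about 5.5% in these data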;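 note: 100% = response to 3 µM Δ7-dafachronic acid high control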
hgDAF-12 ag – agonists of H. glycines DAF-12 nuclear receptor. HEK293 GAL4-hgDAF12 UAS-luciferase reporter, agonist luminescence; normalized to butyrate control. activation, % at 6.8 µM. 370,000 compounds, 1.8% hits;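 active = activation above a cutoff set at the mean of all screened compounds plus 3 SD, cut at about 10% in these data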;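 note: 0% = DMSO wells and 100% = sodium butyrate wells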
DAX1 inh-1 – inhibits human nuclear receptor DAX1; P51843; 340,000 compounds, 0.99% hits; AID 504766; inhibition, % at 6.75 µM; HEK293 Gal4-DAX1 luciferase reporter, luminescence;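 active = inhibition above the mean over all tested compounds plus 3 SD, cut at about 4.2% in these data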;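 note: 0% = DAX1-transfected cells with DMSO and 100% = empty-vector control cells with DMSO; inhibition shows as a rise in luminescence from relieved DAX1 repression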
Target sequence (P51843 207-470 limits assumed): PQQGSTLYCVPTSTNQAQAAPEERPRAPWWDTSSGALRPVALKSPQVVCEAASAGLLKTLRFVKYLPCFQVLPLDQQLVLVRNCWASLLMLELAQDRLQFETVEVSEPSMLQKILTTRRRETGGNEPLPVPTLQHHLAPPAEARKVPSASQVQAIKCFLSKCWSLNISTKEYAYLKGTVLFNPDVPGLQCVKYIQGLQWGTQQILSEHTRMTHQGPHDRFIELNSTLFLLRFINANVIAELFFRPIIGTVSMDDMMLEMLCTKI
DAX1 inh-2 – blocks DAX1 repression of SF-1 activated StAR promoter. 370,000 compounds, 1.1% hits. inhibition, % at 6.8 µM. HEK293T StAR-luciferase reporter, SF-1/DAX-1 repression relief;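 active = inhibition above the mean over all tested compounds plus 3 SD, cut at about 3.6% in these data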;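 note: 0% = DAX-1 cells with DMSO and 100% = cells lacking DAX-1 with DMSO; higher inhibition means more luminescence from relief of DAX-1 repression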
An asterisk follows results filed as active; . = not tested or not shown.

SMILES	ssDAF12 agonist	hcDAF12 agonist	hgDAF-12 ag	DAX1 inh-1	DAX1 inh-2
COc1ccc(S(=O)(=O)N2CCCCC2)cc1NC(=O)c1[nH]c(C)c(C(C)=O)c1C	0.9*	6.2*	1	4.5*	-1
O=C(Nc1ccc2cn[nH]c2c1)c1ccc(Cl)c(S(=O)(=O)N2CCOCC2)c1	0	6.5*	5	2	1
O=C(O)CCC(=O)Nc1ccccc1C(=O)N1CCN(c2ccc(Cl)cc2)CC1	-1	-1	3	6.8*	0
CC(=O)Nc1nc(-c2cccs2)cs1	-1	0	5	0	0
COc1cc([N+](=O)[O-])ccc1NC(=S)NNC(=O)c1ccc2c(c1)OCO2	-1	1	2	0	0
c1cn2cc(CSC3CCCCC3)nc2s1	1	2	13*	2	2
Cc1cc(C)cc(NC(=O)OC2CC3CC2[C@H]2CCCCN2[C@H]3Cc2ccccc2)c1 (stereo not given in full)	0	0	2	.	0
O=c1c2sc(-c3ccccc3)cc2nc2n1CCCCC2	0	4	12*	5.0*	3
CC(=O)c1c(C)[nH]c(C(=O)Nc2ccc(Cl)cc2F)c1C	0	2	11*	2	2
O=C(Nc1nc(-c2cccs2)cs1)c1ccc(Cl)s1	-1	-3	11*	0	0
CC1CC(O)C(C)CN1 (stereo not given)	0	-1	0	5.4*	0
CCCOc1ccc(-c2cn3ccccc3n2)cc1[N+](=O)[O-]	-1	0	12*	0	2
CC(C)(C)N(Cc1cn(CC2CCCCC2)nn1)S(=O)(=O)c1ccc(F)cc1Br	-2	-1	1	.	-1
CCCCc1c(C)c2ccc(OCC(C)=O)cc2oc1=O	1	4	11*	4	2
Cc1ccc(Cn2c(=O)n(Cc3ccc(C(=O)NCC4COC4)cc3)c(=O)c3ccccc32)cc1	-1	-3	-2	.	-2
CC1CCC(NC(=O)c2nn(C)c(=O)c3ccccc23)CC1 (stereo not given)	-1	-2	-3	0	-1
CC(C)(C)NC(=O)C(c1cccnc1)N(C(=O)c1cccs1)c1ccc(C(C)(C)C)cc1 (stereo not given)	-1	1	1	.	.
O=C(COc1ccc2ccccc2c1Br)NC(=S)Nc1cccc(CO)c1	0	1	11*	-2	2
O=C(Nc1ccc(F)cc1)OCc1cn(Cc2cccc(F)c2)nn1	-1	-1	-1	.	1
Cc1cc(C)c(NC(=S)NC(=O)c2ccc(-c3ccccc3)cc2)c(C)c1	-2	1	-2	1	0
Oc1ccc(-c2cc(-c3ccc(O)cc3)nc(-c3ccccc3)n2)cc1	-2	-2	2	2	-1
c1ccc(Cn2ccc(-c3cnc(-c4ccccc4)s3)n2)cc1	0	3	12*	0	2
Cc1ccc(CSc2nc3ncccc3[nH]2)cc1	-1	3	13*	-1	2
CC(=O)c1cccc(NC(=S)NC(=O)c2ccccc2Cl)c1	-1	1	4	0	0
CCN(CC)CCCNC(=O)CC1Oc2ccccc2NC1=O (stereo not given)	-1	-2	3	.	0
SMILES	ssDAF12 agonist	hcDAF12 agonist	hgDAF-12 ag	DAX1 inh-1	DAX1 inh-2
O=C(CN1C(=O)CCC1=O)NC(=O)NC1CCCC1	0	0	1	4.6*	1
CCCCOc1ccc(-c2csc(N)n2)cc1[N+](=O)[O-]	0	2	11*	3	2
O=c1cc(-c2ccccc2)oc2cccc(O)c12	0	-1	4	4.9*	1
COC(=O)[C@]12C[C@H](CC(=O)N3CCN(C(=O)c4ccco4)CC3)C(=O)N(CCc3ccc(OC)c(OC)c3)C1=C[C@H](C1CCCC1)O[C@@H]2C	-2	-1	-1	.	-1
O=c1c(/C=C(\O)c2ccc(F)cc2)nc2ccccc2n1-c1ccccc1	-1	-2	0	0	0
Cc1ccc(Nc2ccccc2)cc1	-1	0	1	0	1
O=c1cc(-c2cccc(Br)c2)oc2cccc(O)c12	0	5.8*	0	0	0
c1ccc(C2CSc3ccccc3N2)cc1 (stereo not given)	0	5.6*	6	3	1
CCN(CC)C(=O)CC[C@@H]1CC[C@]2(CCCN(S(C)(=O)=O)C2)O1	-1	1	-1	.	0
CC(=O)c1c(C)[nH]c(C(=O)Nc2ccc(Cl)c(S(=O)(=O)N(C)C)c2)c1C	-1	2	6	10.0*	2
O=C(Cn1nc(-c2ccccc2F)ccc1=O)Nc1ccc(S(=O)(=O)N2CCCCCC2)cc1	-1	0	-3	6.6*	0
COc1ccc(S(=O)(=O)N2N=C(c3ccc(NS(C)(=O)=O)cc3)CC2c2ccco2)cc1 (stereo not given)	1.3*	5.6*	2	2	1
COc1cc2c(cc1C1C(C#N)=C(N)OC3=C1C(=O)CC(C)(C)C3)OCO2 (stereo not given)	-1	-1	-2	4.9*	0
O=c1c2sc(-c3ccccc3)cc2nc2n1CCC2	0.9*	5.8*	13*	-1	4.3*
CCCc1nc2c3ccccc3ccn2c1CC(C)(C)C	0	2	0	.	0
COc1ccc(S(=O)(=O)N2N=C(c3cccc(NS(C)(=O)=O)c3)CC2c2ccco2)cc1 (stereo not given)	-1	-2	-2	-1	-1
CCOC(=O)CC[C@@]1(C(=O)OCC)C[C@@H](CC(=O)N2CCSCC2)C(=O)N2CCCC=C21	-1	-1	0	.	0
CCC(=O)c1ccc(OCc2ccc(C#N)cc2)cc1	0	0	12*	2	2
Cn1c(/C(C#N)=C/c2ccc(O)cc2)nc2ccccc21	1.2*	0	7	5.5*	1
Cc1ccccc1-c1cc(=O)c2c(O)cccc2o1	-1	0	3	-1	0
COC(=O)[C@H](C(C)C)N1Cc2nnn(CC3CCCCC3)c2-c2ccccc2S1(=O)=O	-2	-3	-2	.	0
COc1ccc(/C=C/C(=O)N(C)C2CCCCC2)cc1Br	-1	-1	6	3	0
COc1ccc(-c2cn3ccccc3n2)cc1[N+](=O)[O-]	-1	2	11*	2	0
CC1(c2ccccc2)NC(=O)N(CC(=O)NC(=O)NC2CCCC2)C1=O (stereo not given)	-1	0	2	0	0
CC(C)(C)OC(=O)N1CCC2CCN(S(=O)(=O)c3ccccc3)CC21 (stereo not given)	-1	-1	-3	.	0
COc1ccc(-c2cn3cc([N+](=O)[O-])ccc3n2)cc1OC	-2	-1	8	3	0
CC1CCc2c(sc(/N=C/N(C)C)c2C#N)C1 (stereo not given)	-1	1	6	4.7*	0
Clc1ccc(SCc2cn3ccsc3n2)cc1	-1	1	11*	2	1
O=C(C1CCC(CNc2c(N3CCCCC3)c(=O)c2=O)CC1)N1CCCC1 (stereo not given)	0	0	-1	5.5*	0

Screening results: PubChem BioAssay, The Scripps Research Institute Molecular Screening Center
